According to the OligoGym collection:

The sequences below were run against STRADB (assay: pooled miR-30 sensor sort-seq; sequence = guide strand). Settings: shRNA.

First: TTCTGTAACAGCATCTGAGTTC
Second: TTGATGGCTTGTTATAAGCAGG
The sensor-assay potency score (higher = more potent) of the first is higher: -0.403 for the first, -1.06 for the second.

Compared with TAGATTAGTAATTCTGATGTTT, TTCTTCATTGCAGTTTTCCAGA is lower in sensor-assay potency score (higher = more potent): 0.0372 for the first, -0.72 for the second.

Going from ATCTTGTTGCAAACAGAGCTGT to TCTGACTTCACATTATACCCAT, the sensor-assay potency score (higher = more potent) rises from -0.583 to 0.302.

Going from TACTCCTGTGAATACAGCCATT to TAATCGGTCACTATTTACTGTG, the sensor-assay potency score (higher = more potent) rises from -1.43 to -0.781.

The sequences below were run against STRBP in the same assay as above. Settings: shRNA.

First: TTCTTCTCCAATTCGTCCCTAA
Second: TTTGAGACTCTATACATCCTTC
The sensor-assay potency score (higher = more potent) of the first is higher: 0.053 for the first, -0.328 for the second.

Compared with TAAAACTTAAACTTTGAACTGC, TAACAGAACCATTCTCTTGGGT is lower in sensor-assay potency score (higher = more potent): 0.571 for the first, 0.367 for the second.

First: TTGAGTTTGAAGACACTGTTTC
Second: TTACTATCCAGAATTTTCCTTA
The sensor-assay potency score (higher = more potent) of the first is lower: -0.227 for the first, 0.368 for the second.

First: TTTGACTGTATTTAACAGGGTC
Second: TTTCGTTTCATCTTCTTGTTGG
The sensor-assay potency score (higher = more potent) of the first is lower: 0.301 for the first, 0.788 for the second.

Going from TTGATATTTCTCTTCTGTGAGT to TTACACATGATTTTAATCCATT, the sensor-assay potency score (higher = more potent) falls from -0.566 to -0.986.

The sequences below were run against STUB1 in the same assay as above. Settings: shRNA.

Compared with TTATTACACAGATAGTGGCGGC, ATAGCTCTCCATCTCCAGCTGG is lower in sensor-assay potency score (higher = more potent): 0.272 for the first, -0.665 for the second.

First: TTCCAGCGCTTCTTCTTCGCGA
Second: TAATACACGGCCACCAGCGGGT
The sensor-assay potency score (higher = more potent) of the first is higher: -0.702 for the first, -0.893 for the second.

Going from TTCAGGTAGCACAAGGCCCGGT to TTCGCGATTCGAAGAGCGCTGG, the sensor-assay potency score (higher = more potent) rises from -0.567 to -0.358.

Compared with TTGCCACACAGGTAGTCGGGGA, TGCTCCTCGATGTCCTTGCGGT is lower in sensor-assay potency score (higher = more potent): -0.252 for the first, -0.704 for the second.

First: TTCCTCTTCTCATCCACCTGAG
Second: TTGCGGTCGTAGGTGATGCCAC
The sensor-assay potency score (higher = more potent) of the first is higher: -0.167 for the first, -0.555 for the second.

Compared with TTGAGCTCCTGCGCGCTCGGGC, TAGCTCTCCATCTCCAGCTGGC is higher in sensor-assay potency score (higher = more potent): -0.67 for the first, -0.433 for the second.

These sequences were tested against STX12 in the same assay as above. Settings: shRNA.

First: TTGAGTCCTGCTTAGTTCCTAG
Second: TAACTGTTGCAGATTTTCCTGT
The sensor-assay potency score (higher = more potent) of the first is lower: -0.155 for the first, 0.412 for the second.

First: TAGCTTGCTTGAGTCCTGCTTA
Second: TACCCTTCTCTGCACAGCCTGG
The sensor-assay potency score (higher = more potent) of the first is higher: -0.146 for the first, -1.07 for the second.

First: TCTGATAGTAAGCAGCTCGCTG
Second: TTTTTGTCTAAAACTATGCATG
The sensor-assay potency score (higher = more potent) of the first is higher: -0.759 for the first, -0.984 for the second.

First: AAATATCTGATTGACATCCAAA
Second: TTTTCCTGTAGCTTGCTTGAGT
The sensor-assay potency score (higher = more potent) of the first is lower: -1.28 for the first, 0.00107 for the second.

First: TTTTCTGATAGTAAGCAGCTCG
Second: TTGTCTAAAACTATGCATGGAG
The sensor-assay potency score (higher = more potent) of the first is higher: 0.207 for the first, -0.297 for the second.
